Our source for the inhibition values is PubChem BioAssay AID1012 (Sanford-Burnham Center for Chemical Genomics, 2008).

The structures appear in SMILES notation. Screen size: about 200,000 compounds; about 520 (0.26%) were called active.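 The calls were made as follows: active = tissue-nonspecific alkaline phosphatase inhibition above about 50% at 20 µM in the single-dose screen (limit read from the data); inactive = the rest.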 The full list was thinned out, with actives kept by preference.

Sequence of Alkaline phosphatase, tissue-nonspecific isozyme (Homo sapiens) (P05186 whole entry, looked up): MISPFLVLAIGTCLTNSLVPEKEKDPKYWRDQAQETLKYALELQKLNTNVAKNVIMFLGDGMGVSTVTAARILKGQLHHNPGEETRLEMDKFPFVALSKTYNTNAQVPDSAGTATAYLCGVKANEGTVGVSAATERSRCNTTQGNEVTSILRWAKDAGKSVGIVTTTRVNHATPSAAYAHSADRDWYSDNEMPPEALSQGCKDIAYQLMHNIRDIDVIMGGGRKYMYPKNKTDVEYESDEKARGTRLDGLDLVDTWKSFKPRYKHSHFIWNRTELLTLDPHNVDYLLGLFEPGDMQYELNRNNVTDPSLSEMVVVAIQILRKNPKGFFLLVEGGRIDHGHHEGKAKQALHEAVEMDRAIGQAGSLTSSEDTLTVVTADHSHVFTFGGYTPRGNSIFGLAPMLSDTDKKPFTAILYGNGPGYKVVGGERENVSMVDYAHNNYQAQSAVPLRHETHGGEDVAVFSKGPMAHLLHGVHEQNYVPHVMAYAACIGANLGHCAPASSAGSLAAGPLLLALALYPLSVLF

The assay concerns the target Alkaline phosphatase, tissue-nonspecific isozyme (Homo sapiens) (UniProt P05186). In words: blockers of alkaline phosphatase TNAP activity – biochemical, luminescent, no phosphate acceptor, uHTS, primary screen (AID 1012).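 Also: 0% = DMSO negative control and 100% = EDTA positive control.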 To be noted: purified TNAP, CDP-star luminescence, 30 min; at 20 µM; stronger effect = higher value.
What is called inhibition is the change of the read-out against control, counted positive when it falls. In the case of `CCC(=NCc1ccco1)c1c(O)n(Cc2ccccc2)c(=O)[nH]c1=O`, the inhibition was -5.5% (inactive).
With `O=C(N/N=C/c1c(O)n(Cc2ccccc2)c(=O)[nH]c1=O)c1ccccc1` the figure was 94.3% (active).
On to `O=C(NCC(c1cccnc1)N1CCN(c2ccccc2)CC1)Oc1ccccc1` (stereo not given), for which the inhibition is -8.6% (inactive).
With `O=C(OCCN1CCOCC1)C1(c2ccccc2)CCCC1` the figure was -3% (inactive); with `CN(C)CCCN=Cc1c(O)n(Cc2ccco2)c(=O)[nH]c1=O`, -20.3% (inactive).
